Bioassay records as filed in PubChem BioAssay.
A selection: hits, their analogues and other compounds. The true share with any hit is near 10%.
Insulin prom inh – TRM-6 insulin promoter activity inhibition | AID 1273 | 0.9% of 130,000 active | TRM-6 cells (human fetal islet line), insulin promoter-eGFP reporter, imaging; reporter expression induced with tamoxifen | inhibition, % at 2 µM;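 active means inhibition above the mean plus 3 SD, with well images judged a real hit on visual review, cut at about 60% in these data, passing the limit was not always enough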
HCT116 PTEN-null – PTEN-deleted cell growth suppression; HCT116 PTEN-null viability, CellTiter-Glo, 60 h; active compounds read low; viability, % at 10 µM; 1.2% of 140,000 active; AID 827;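 active means viability at or below a set limit, 4 SD under the median of all tested compounds, cut at about 3.7% in these data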;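 further: PTEN knockout HCT116 line with beta catenin targeted HCT116 as companion control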
p97 ATPase inh – human p97 ATPase inhibition | P55072 | recombinant p97 ATPase, Kinase-Glo ATP luminescence, 3 h | inhibition, % at 8 µM | 0.42% of 220,000 active; in the data active means inhibition above about 15%;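 further: 0% = DMSO vehicle and 100% = wells lacking enzyme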
ROMK primary – human ROMK K+ channel modulation, primary screen; B-score at 10 µM; 2% of 130,000 active; Tet-inducible ROMK, thallium flux fluorescence; actives lie on both sides; P48048;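 active means signal ratio slope over the read window, or its plate-corrected B-score, at least 3 SD from the plate mean, either direction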;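 further: B-score of the F/F0 ratio slope over 7 to 12 s after thallium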
Lmaj promast – reduces viability of Leishmania major promastigotes | inhibition, % at 10 µM | resazurin fluorescence viability | 9% of 200,000 active; in the data active means inhibition above about 50%;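 further: promastigotes grown with compound for 44 hours at 28 °C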
bCat KO growth – beta-catenin-lacking colon tumor cell growth suppression; HCT116 beta-catenin knockout viability, CellTiter-Glo, 60 h; active compounds read low; viability, % at 10 µM; 1.5% of 140,000 active;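 active means viability at or under a set limit, the compound median less 4 SD, cut at about 6% in these data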;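 further: 0% = Hyamine 1622 control at 20 µM and 100% = untreated cell control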
The depositor's hits bear a star.

What do the screens show for `Cc1cc2nc(SCC(=O)N(C)C)c3c(c2cc1C)CCCC3`?
Insulin prom inh: -9; HCT116 PTEN-null: 69; p97 ATPase inh: -1; Lmaj promast: 93*; bCat KO growth: 73

Results for O=[N+]([O-])c1cc(S(=O)(=O)Nc2ccccc2)ccc1N1CCN(c2ccccc2)CC1 ?
HCT116 PTEN-null: 36; p97 ATPase inh: 3; Lmaj promast: 88*; bCat KO growth: 33

Results for O=C1N=C2N(CCN3CCCCC3)c3ccccc3N2/C1=C\c1ccc([N+](=O)[O-])o1 ?
Insulin prom inh: -388; p97 ATPase inh: 0; ROMK primary: 0.32; Lmaj promast: 100*

How did CCOC(=O)c1c(N)nn(C(=O)C(C)C)c1-c1ccc(OC)cc1 do in these assays?
Insulin prom inh: 79*; HCT116 PTEN-null: 129; p97 ATPase inh: 0; ROMK primary: 1.6; Lmaj promast: 12; bCat KO growth: 111

How did CCc1ccc(CNC(=O)Cn2nc(-c3ccccc3)ccc2=O)cc1 do in these assays?
Insulin prom inh: 20; p97 ATPase inh: 0; ROMK primary: -1.3; Lmaj promast: 14

Results for O=C(C1=NN(c2ccccc2)C2C(=O)N(c3ccccc3)C(=O)C12)c1ccccc1 (stereo unspecified) ?
HCT116 PTEN-null: 111; p97 ATPase inh: 7; ROMK primary: 0.9; Lmaj promast: 2; bCat KO growth: 94

How did CCOC(=O)c1c(C2CC2)csc1NC(=O)COC(=O)CCS(=O)(=O)c1ccc(C)cc1 do in these assays?
Insulin prom inh: -27; HCT116 PTEN-null: 88; p97 ATPase inh: 0; ROMK primary: 0.84; Lmaj promast: 9; bCat KO growth: 82

How did CCN(c1ccc(NC(=O)COC(=O)CCc2cc(OC)c(OC)c(OC)c2)cc1)C(C)C do in these assays?
Insulin prom inh: -24; p97 ATPase inh: 1; ROMK primary: -0.68; Lmaj promast: 2

How did CCOC(=O)c1cc2c(ccn2C)n1CC(=O)N(Cc1ccccc1)c1ccc(F)cc1 do in these assays?
Insulin prom inh: -27; HCT116 PTEN-null: 74; p97 ATPase inh: 2; ROMK primary: -0.8; Lmaj promast: 98*; bCat KO growth: 84

What do the screens show for `CCc1ccc(CNCc2ccc(F)cc2)cc1`?
Insulin prom inh: 12; HCT116 PTEN-null: 86; p97 ATPase inh: -2; ROMK primary: -0.89; Lmaj promast: 71*; bCat KO growth: 81

Results for O=C(Cn1nnc(-c2cccs2)n1)NNC(=O)c1ccccc1Cl ?
p97 ATPase inh: -4; ROMK primary: 2.5

What do the screens show for `Cn1cc([N+](=O)[O-])c(C(=O)Nc2ccc(C(=O)N3CCCCC3)cc2)n1`?
Insulin prom inh: 69; HCT116 PTEN-null: 3.5*; p97 ATPase inh: 1; Lmaj promast: 1; bCat KO growth: 4.1*

What do the screens show for `CCOC(=O)c1ccccc1NC(=S)N1CCC(C)CC1`?
Insulin prom inh: -38; HCT116 PTEN-null: 88; p97 ATPase inh: -3; ROMK primary: 0.17; Lmaj promast: -5; bCat KO growth: 82

How did O=C(/C=C/c1cccs1)NC(=S)NNC(=O)c1ccccc1O do in these assays?
Insulin prom inh: -150; p97 ATPase inh: 6; ROMK primary: 3.1*; Lmaj promast: 99*

How did O=[N+]([O-])c1ccc(N/N=C/c2sc(N3CCOCC3)nc2-c2ccccc2)c(S(=O)(=O)Nc2ccccc2Cl)c1 do in these assays?
p97 ATPase inh: 8; ROMK primary: -5*; Lmaj promast: 70*

What do the screens show for `Cc1c(C(=O)NCC2COc3ccccc3O2)oc2ccc(S(=O)(=O)N(C)C3CCCCC3)cc12` (stereo unspecified)?
Insulin prom inh: 23; HCT116 PTEN-null: 75; p97 ATPase inh: 2; ROMK primary: -0.49; Lmaj promast: 53*; bCat KO growth: 74

How did S=C(NCc1cccnc1)Nc1cccc2ccccc12 do in these assays?
Insulin prom inh: -8; HCT116 PTEN-null: 98; p97 ATPase inh: 6; ROMK primary: 0.62; Lmaj promast: 92*; bCat KO growth: 91

What do the screens show for `Cc1ccc(S(=O)(=O)NCCNc2ccc([N+](=O)[O-])cc2C(F)(F)F)cc1`?
Insulin prom inh: -178; HCT116 PTEN-null: 36; p97 ATPase inh: -3; ROMK primary: 0.2; Lmaj promast: 22; bCat KO growth: 32

What do the screens show for `Fc1cccc(NC(=S)NCc2ccccn2)c1`?
Insulin prom inh: -22; HCT116 PTEN-null: 102; p97 ATPase inh: -1; ROMK primary: 1.9; Lmaj promast: 63*; bCat KO growth: 97

What do the screens show for `COc1ccc(CCNC(=O)c2cnn3c(C(F)F)cc(C)nc23)cc1OC`?
HCT116 PTEN-null: 88; p97 ATPase inh: -7; Lmaj promast: -1; bCat KO growth: 91

What do the screens show for `CN(C)CCNc1ncnc2c1sc1nc(N3CCOCC3)c3c(c12)CC(C)(C)SC3`?
Insulin prom inh: 7; HCT116 PTEN-null: 1.8*; p97 ATPase inh: -9; Lmaj promast: 101*; bCat KO growth: 1.7*

Results for COc1ccc(NC(=S)N(CCCN2CCCC2)Cc2cccs2)cc1 ?
Insulin prom inh: -22; HCT116 PTEN-null: 100; p97 ATPase inh: 0; ROMK primary: -1.7; Lmaj promast: 80*; bCat KO growth: 93

What do the screens show for `CCOC(=O)C1(Cc2ccc(Cl)cc2)CCN(Cc2nccn2CC)CC1`?
p97 ATPase inh: -2; ROMK primary: -0.71; Lmaj promast: 79*

Results for CCc1ccccc1NC(=S)N(CCOC)C(C)c1ccco1 (stereo unspecified) ?
p97 ATPase inh: -2

What do the screens show for `O=C(NCc1ccccc1C(F)(F)F)C1CC(c2ccccc2[N+](=O)[O-])=NO1` (stereo unspecified)?
Insulin prom inh: -53; HCT116 PTEN-null: 101; p97 ATPase inh: -1; Lmaj promast: -2; bCat KO growth: 94

How did O=C(N/N=C/c1sc(N2CCCCC2)nc1-c1cccs1)C1CC1 do in these assays?
Insulin prom inh: -55; p97 ATPase inh: 7; ROMK primary: -0.25; Lmaj promast: 69*

How did FC(F)(F)c1cnc(Sc2ncn[nH]2)c(Cl)c1 do in these assays?
p97 ATPase inh: 8; ROMK primary: -0.09; Lmaj promast: -2

Results for COc1cc2nc(Cl)nc(N3CCN(C)CC3)c2cc1OC ?
p97 ATPase inh: 7; ROMK primary: 0.16; Lmaj promast: 9

What do the screens show for `O=C(COc1ccccc1)N1CCN=C1SCc1cccnc1`?
HCT116 PTEN-null: 94; p97 ATPase inh: 0; Lmaj promast: 65*; bCat KO growth: 104

Results for Nc1nc2n(n1)C(c1cccc(Cl)c1)CC(c1ccc(F)cc1)N2 (stereo unspecified) ?
HCT116 PTEN-null: 94; p97 ATPase inh: -4; Lmaj promast: 40; bCat KO growth: 96

How did O=C(NC1CCCCC1)c1ccccc1NC(=O)C1CC1 do in these assays?
Insulin prom inh: -83; HCT116 PTEN-null: 98; p97 ATPase inh: 4; Lmaj promast: -4; bCat KO growth: 100
